# Experimental data reported in PubChem BioAssay (NCI).
# The panel holds about 79,000 compounds, 15% with a hit somewhere; the sample as a whole holds those more often. A number with no mark means an inactive call. Calls of active or inactive are those of the source. No stated cut-off is given here; in the data, active means growth inhibition above about 70%; inactive means the rest.
# How the values were obtained:
# [1] = NCI Yeast Anticancer Drug Screen. Data for the rad52 strain (AID 147);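 further: 0% = growth of vehicle-treated control cultures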; details: S. cerevisiae rad52 mutant growth inhibition, active compounds read high
# In short: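 Vehicle-treated cultures served as the reference for growth inhibition of compound-exposed yeast bearing a DNA repair mutation.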
# [2] = NCI Yeast Anticancer Drug Screen. Data for the wt1 strain (AID 149);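 further: 0% = growth of vehicle-treated wt1 cultures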; details: S. cerevisiae wt1 strain (SPY 50644) growth inhibition, active compounds read high
# In short: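 Growth inhibition read against vehicle controls after compound exposure of the wt1 yeast strain.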
# [3] = NCI Yeast Anticancer Drug Screen. Data for the rad50EPP+ strain (AID 151);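 further: 0% = growth of vehicle-treated control cultures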; details: S. cerevisiae rad50 mutant strain, active compounds read high
# In short: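 In this screen, rad50EPP+ yeast were exposed to compounds. Growth inhibition was scored against vehicle-treated controls.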
# [4] = NCI Yeast Anticancer Drug Screen. Data for the mgt1 strain (AID 153); details: S. cerevisiae mgt1 mutant growth inhibition, active compounds read high
# In short: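 mgt1 strain exposed; growth vs vehicle control recorded as inhibition.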
# [5] = NCI Yeast Anticancer Drug Screen. Data for the rad50 strain (AID 155);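 further: 0% = growth of vehicle-only cultures of the same strain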; details: S. cerevisiae rad50 strain growth inhibition, active compounds read high
# In short: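 Readout: growth inhibition relative to vehicle-treated cultures. Compound exposure was carried out in a genetically defined yeast strain deficient in DNA damage repair.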
# [6] = NCI Yeast Anticancer Drug Screen. Data for the mec2-1 strain (AID 157); details: S. cerevisiae mec2-1 strain, active compounds read high
# In short: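 Vehicle-treated cultures served as reference for growth inhibition of compound-exposed mec2-1 yeast.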
# [7] = NCI Yeast Anticancer Drug Screen. Data for the rad14 strain (AID 159);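 further: 0% = growth of vehicle-treated control cultures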; details: S. cerevisiae rad14 strain growth inhibition, active compounds read high
# In short: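 Growth inhibition vs vehicle controls; genetically altered yeast strain (DNA damage repair defect) treated with test compounds.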
# [8] = NCI Yeast Anticancer Drug Screen. Data for the sgs1 mgt1 strain (AID 161);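 further: 0% = growth of cultures given vehicle only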; details: S. cerevisiae sgs1 mgt1 strain, active compounds read high
# In short: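 Inhibition of yeast growth, normalised to vehicle-treated controls, is reported for a strain bearing genetic alterations in DNA damage repair.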
# [9] = NCI Yeast Anticancer Drug Screen. Data for the CLN2oe strain (AID 163);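 further: 0% = growth of vehicle-only control cultures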; details: S. cerevisiae CLN2oe strain, active compounds read high
# In short: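 Inhibition relative to vehicle-treated yeast is reported. Cells: strain with genetic alteration in cell-cycle control, grown with compound.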
# [10] = NCI Yeast Anticancer Drug Screen. Data for the cln2 rad14 strain (AID 165);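 further: 0% = growth equal to vehicle treated cultures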; details: S. cerevisiae cln2 rad14 strain, active compounds read high
# In short: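 Each compound was tested on cln2 rad14 yeast. Inhibition of growth was calculated against vehicle-exposed controls.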
# [11] = NCI Yeast Anticancer Drug Screen. Data for the bub3 strain (AID 167); details: S. cerevisiae bub3 mutant strain, active compounds read high
# In short: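 Readout: yeast growth inhibition, expressed relative to vehicle-only wells. The test organism is a mutant strain from a panel with lesions in DNA repair or checkpoint genes.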
# [12] = NCI Yeast Anticancer Drug Screen. Data for the wt2 strain (AID 169);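 further: 0% = growth of vehicle-treated yeast cultures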; details: S. cerevisiae wt2 strain growth inhibition, active compounds read high
# In short: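 Inhibition of yeast growth was determined after compound treatment, normalised to controls receiving only vehicle.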
# [13] = NCI Yeast Anticancer Drug Screen. Data for the mlh1 strain (AID 171);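 further: 0% = growth of vehicle-treated control cultures of the same strain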; details: S. cerevisiae mlh1 strain growth inhibition, active compounds read high
# In short: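 Vehicle-normalised growth inhibition of a repair- or checkpoint-altered yeast strain following compound treatment.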
# [14] = NCI Yeast Anticancer Drug Screen. Data for the sgs1 strain (AID 173);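 further: 0% = growth of vehicle-only control cultures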; details: S. cerevisiae sgs1 mutant, active compounds read high
# In short: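 Screen format: yeast with repair or checkpoint alterations, compound exposure, growth read relative to vehicle.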
# [15] = NCI Yeast Anticancer Drug Screen. Data for the mlh1 rad18 strain (AID 175); details: S. cerevisiae mlh1 rad18 strain growth inhibition, active compounds read high
# In short: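 Vehicle-treated cultures served as the reference for growth inhibition in a yeast strain carrying DNA damage repair alterations exposed to each compound.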
# [16] = NCI Yeast Anticancer Drug Screen. Data for the rad18 strain (AID 177); details: S. cerevisiae rad18 mutant growth inhibition, active compounds read high
# In short: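 Test articles were incubated with altered yeast defective in DNA damage repair. Results are given as inhibition of growth versus vehicle.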
# [17] = at 5.0 µM (retest, dose inferred, filed as 0.5)
# [18] = at 50.0 µM (retest, dose inferred, filed as 5.0)
smiles,measurement,setting,value
S=C(NCc1ccccn1)N/N=C/c1ccccn1,growth inhibition,[1]; at 1.2 µM,98% (active)
same,growth inhibition,[1]; at 3.7 µM,99% (active)
same,growth inhibition,[1]; at 11.0 µM,99% (active)
same,growth inhibition,[1]; at 33.0 µM,99% (active)
same,growth inhibition,[1]; at 100.0 µM,98% (active)
same,growth inhibition,[2]; at 1.2 µM,98% (active)
same,growth inhibition,[2]; at 3.7 µM,98% (active)
same,growth inhibition,[2]; at 11.0 µM,99% (active)
same,growth inhibition,[2]; at 33.0 µM,99% (active)
same,growth inhibition,[2]; at 100.0 µM,99% (active)
same,growth inhibition,[3]; at 1.2 µM,34%
same,growth inhibition,[3]; at 3.7 µM,63%
same,growth inhibition,[3]; at 11.0 µM,87% (active)
same,growth inhibition,[3]; at 33.0 µM,93% (active)
same,growth inhibition,[3]; at 100.0 µM,96% (active)
same,growth inhibition,[4]; at 1.2 µM,97% (active)
same,growth inhibition,[4]; at 3.7 µM,98% (active)
same,growth inhibition,[4]; at 11.0 µM,99% (active)
same,growth inhibition,[4]; at 33.0 µM,99% (active)
same,growth inhibition,[4]; at 100.0 µM,99% (active)
same,growth inhibition,[5]; at 1.2 µM,97% (active)
same,growth inhibition,[5]; at 3.7 µM,98% (active)
same,growth inhibition,[5]; [17],40%
same,growth inhibition,[5]; at 11.0 µM,98% (active)
same,growth inhibition,[5]; at 33.0 µM,98% (active)
same,growth inhibition,[5]; [18],99% (active)
same,growth inhibition,[5]; at 50.0 µM,75.5% (active)
same,growth inhibition,[5]; at 100.0 µM,98% (active)
same,growth inhibition,[6]; at 1.2 µM,97% (active)
same,growth inhibition,[6]; at 3.7 µM,98% (active)
same,growth inhibition,[6]; [17],33%
same,growth inhibition,[6]; at 11.0 µM,99% (active)
same,growth inhibition,[6]; at 33.0 µM,99% (active)
same,growth inhibition,[6]; [18],99% (active)
same,growth inhibition,[6]; at 50.0 µM,84.2% (active)
same,growth inhibition,[6]; at 100.0 µM,99% (active)
same,growth inhibition,[7]; at 1.2 µM,98% (active)
same,growth inhibition,[7]; at 3.7 µM,99% (active)
same,growth inhibition,[7]; at 11.0 µM,99% (active)
same,growth inhibition,[7]; at 33.0 µM,99% (active)
same,growth inhibition,[7]; at 100.0 µM,99% (active)
same,growth inhibition,[8]; [17],69%
same,growth inhibition,[8]; [18],99% (active)
same,growth inhibition,[8]; at 50.0 µM,90.1% (active)
same,growth inhibition,[9]; at 1.2 µM,97% (active)
same,growth inhibition,[9]; at 3.7 µM,99% (active)
same,growth inhibition,[9]; at 11.0 µM,99% (active)
same,growth inhibition,[9]; at 33.0 µM,99% (active)
same,growth inhibition,[9]; at 100.0 µM,99% (active)
same,growth inhibition,[10]; [17],-1%
same,growth inhibition,[10]; [18],99% (active)
same,growth inhibition,[10]; at 50.0 µM,89.7% (active)
same,growth inhibition,[11]; at 1.2 µM,94% (active)
same,growth inhibition,[11]; at 3.7 µM,98% (active)
same,growth inhibition,[11]; [17],-10%
same,growth inhibition,[11]; at 11.0 µM,99% (active)
same,growth inhibition,[11]; at 33.0 µM,99% (active)
same,growth inhibition,[11]; [18],99% (active)
same,growth inhibition,[11]; at 50.0 µM,90.1% (active)
same,growth inhibition,[11]; at 100.0 µM,98% (active)
same,growth inhibition,[12]; at 1.2 µM,97% (active)
same,growth inhibition,[12]; at 3.7 µM,98% (active)
same,growth inhibition,[12]; at 11.0 µM,98% (active)
same,growth inhibition,[12]; at 33.0 µM,99% (active)
same,growth inhibition,[12]; at 100.0 µM,99% (active)
same,growth inhibition,[13]; at 1.2 µM,96% (active)
same,growth inhibition,[13]; at 3.7 µM,98% (active)
same,growth inhibition,[13]; at 11.0 µM,98% (active)
same,growth inhibition,[13]; at 33.0 µM,97% (active)
same,growth inhibition,[13]; at 100.0 µM,98% (active)
same,growth inhibition,[14]; at 1.2 µM,99% (active)
same,growth inhibition,[14]; at 3.7 µM,98% (active)
same,growth inhibition,[14]; at 11.0 µM,98% (active)
same,growth inhibition,[14]; at 33.0 µM,99% (active)
same,growth inhibition,[14]; at 100.0 µM,99% (active)
same,growth inhibition,[15]; [17],5%
same,growth inhibition,[15]; [18],99% (active)
same,growth inhibition,[15]; at 50.0 µM,90.7% (active)
same,growth inhibition,[16]; at 1.2 µM,98% (active)
same,growth inhibition,[16]; at 3.7 µM,98% (active)
same,growth inhibition,[16]; at 11.0 µM,98% (active)
same,growth inhibition,[16]; at 33.0 µM,98% (active)
same,growth inhibition,[16]; at 100.0 µM,99% (active)
